Screens: PubChem BioAssay, several laboratories
TIM10 inh: growth inhibitors of isogenic TIM10 control yeast, primary screen, counter-screen for tim10-1 yeast inhibitor project, luminescence, uHTS; S. cerevisiae TIM10 strain growth, BacTiter-Glo luminescence, 24 h; inhibition, % at 10 µM; actives 1.4% (n = 330,000); AID 463195, 2010;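 active = inhibition of 40% or more at the single tested concentration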;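 also: wild-type TIM10 isogenic control strain grown at permissive 25 °C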
tim10-1 inh: growth inhibitors of tim10-1 mutant yeast, primary screen, luminescence, uHTS. AID 463190, 2010. S. cerevisiae tim10-1 ts strain growth, BacTiter-Glo, 24 h. actives 2.2% (n = 330,000). inhibition, % at 20 µM;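 active = inhibition of at least 40%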;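 also: mutant grown at 25 °C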
tim23-1 inh: growth inhibitors of tim23-1 mutant yeast, primary screen, luminescence, uHTS | S. cerevisiae tim23-1 growth, BacTiter-Glo luminescence, 24 h | inhibition, % at 20 µM | actives 1.3% (n = 330,000) | AID 463212, 2010;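 active = growth inhibition of the mutant yeast at or above 50%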;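 also: temperature-sensitive mutant grown at 25 °C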
NALP3 yeast inh: NALP3 inflammasome inhibitors in reconstituted yeast, primary screen, luminescence, uHTS; actives 0.39% (n = 330,000); inhibition, % at 10 µM; Yeast reconstituted NLRP3/ASC/caspase-1, beta-gal luminescence, 24 h;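 active = inhibition of 50% or more; inactive = inhibition below 50%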
PfHsp90 yeast 2: growth inhibition of PfHsp90-expressing yeast, primary screen, antimalarial PfHsp90 inhibitor project, S. cerevisiae, BacTiter-Glo luminescence, single point, set 2. AID 504621, 2011. actives 0.32% (n = 310,000). BacTiter-Glo ATP, 48 h; yeast lacking PDR1 and PDR3 efflux regulators. inhibition, % at 9.4 µM;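 active = every replicate shows inhibition above about 80%, whatever the replicate mean, limit read from the data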
SKKanGAS inh: S. pyogenes SKKanGAS growth inhibitors in kanamycin, primary screen, streptokinase expression inhibitor project, SKKanGAS strain, BacTiter-Glo luminescence; actives 1.3% (n = 300,000); inhibition, % at 7.5 µM; 6 h;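 active = mean replicate score, as percent of positive control median, at least 50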;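 also: strain carries kanamycin resistance gene driven by streptokinase promoter and grows in 40 µg/ml kanamycin; loss of luminescence reflects streptokinase promoter inhibition or plain growth inhibition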
tim10-1 conf: growth inhibitors of tim10-1 mutant yeast, confirmation, single concentration, luminescence, S. cerevisiae; actives 56% (n = 7,400); shares compounds with tim10-1 inh; S. cerevisiae tim10-1 ts strain growth, BacTiter-Glo, 24 h; inhibition, % at 20 µM; AID 463213, 2010;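 active = inhibition of yeast growth at or above a set limit in either of two repeat tests at 20 µM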;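 also: tim10-1 mutant grown at permissive 25 °C to find synthetic lethal compounds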
TIM10 conf: growth inhibitors of wild-type TIM10 yeast, confirmation, counter-screen for tim10-1 synthetic lethality project, single concentration, luminescence, S. cerevisiae; shares compounds with TIM10 inh; S. cerevisiae tim10 strain growth, BacTiter-Glo luminescence, 24 h; inhibition, % at 10 µM; actives 63% (n = 4,600); AID 463215, 2010;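 active = inhibition of yeast growth at or above a set limit in either of two replicates at 10 µM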; also: this counterscreen used the strain with wild-type TIM10
tim23-1 conf: tim23-1 mutant yeast growth inhibitors, confirmation, luminescence, single concentration; actives 83% (n = 4,400); S. cerevisiae tim23-1 growth, BacTiter-Glo luminescence, 24 h; inhibition, % at 20 µM; shares compounds with tim23-1 inh; AID 463218, 2010;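 active = inhibition above about 39% in either of two replicate wells at 20 µM, limit read from the data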;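 also: temperature-sensitive tim23-1 mutant grown at 25 °C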
Each line names hits and unclear results; the compound was inactive in the other large screens (follow-up assays come after a bar, where shown). Shown are actives, neighbours in structure and some others; about 4.6% of the full set was active somewhere.

O=C(NCCC1CCCCN1S(=O)(=O)c1cccs1)C(=O)NCc1ccccc1 (configuration not stated)	none
COc1ccc(S(=O)(=O)N2CCCCCC2)cc1C(=O)N(C)CC(=O)Nc1cc(C)ccc1C	none
N#Cc1cc(-c2ccccc2)[nH]c1-c1nccc2ccccc12	tim10-1 inh 41.6, tim23-1 inh 50.8 | tim10-1 conf inactive | tim23-1 conf 44.4
O=c1[nH]c(Sc2ccc([N+](=O)[O-])cc2[N+](=O)[O-])nc2ccccc12	tim10-1 inh 45, tim23-1 inh 68 | tim10-1 conf 38 | tim23-1 conf 53
Cc1[nH][nH]c(=O)c1C(c1ccc(-c2ccc(F)cc2)o1)c1c(C)[nH][nH]c1=O	tim10-1 inh 51, tim23-1 inh 85 | tim10-1 conf inactive | tim23-1 conf 60
Cc1ccccc1C1CC(=O)Oc2cc(O)ccc21 (configuration not stated)	none (no result: NALP3 yeast inh, SKKanGAS inh)
C/C(=N\NC(=S)Nc1cc(S(=O)(=O)N2CCOCC2)ccc1Cl)c1ccccc1F	TIM10 inh 44, tim10-1 inh 41, tim23-1 inh 61 | tim10-1 conf 37 | TIM10 conf inactive | tim23-1 conf 42
COc1cc(/C=C/c2sc3ccccc3[n+]2CCCS(=O)(=O)[O-])ccc1O	tim10-1 inh 45.2, tim23-1 inh 51.5 | tim10-1 conf 43.9 | tim23-1 conf 50.0
O=C(NC12CC3CC(CC(C3)C1)C2)c1ccc(Br)o1	none
O=C(OCn1ncc(Cl)c(Cl)c1=O)c1cccc(C(F)(F)F)c1	TIM10 inh 53, tim10-1 inh 72, tim23-1 inh 74, PfHsp90 yeast 2 99 | tim10-1 conf 72 | TIM10 conf 39 | tim23-1 conf 72
O=C1c2cccc3c([N+](=O)[O-])ccc(c23)C(=O)N1c1ccccn1	TIM10 inh 77, tim10-1 inh 94, tim23-1 inh 80 | tim10-1 conf 89 | TIM10 conf inactive | tim23-1 conf 77
Cc1ccc(CN2CC(C(=O)NNC(=O)c3ccc(F)cc3)CC2=O)cc1 (configuration not stated)	none (no result: SKKanGAS inh)
O=C1C=CC(=O)N1c1cccc(-c2ccccc2)c1	TIM10 inh 95, tim10-1 inh 95, tim23-1 inh 51, PfHsp90 yeast 2 107 | tim10-1 conf 98 | TIM10 conf 99 | tim23-1 conf 98
Cc1ccc(C(=O)Oc2cc(N)n(S(=O)(=O)c3ccc(F)cc3)n2)cc1	TIM10 inh 45, tim10-1 inh 49, tim23-1 inh 52 | tim10-1 conf 34 | TIM10 conf 49 | tim23-1 conf 43
O=C(NC(=S)NC1CCCCC1)c1ccccc1[N+](=O)[O-]	tim10-1 inh 45.4, tim23-1 inh 62.8 | tim10-1 conf inactive | tim23-1 conf 48.5
COc1cc(NC(=O)c2ccc([N+](=O)[O-])o2)ccc1NC(=O)c1cccs1	tim10-1 inh 45.5, tim23-1 inh 59.3 | tim10-1 conf 38.8 | tim23-1 conf inactive
COc1cc(C(=O)N=c2sccn2C)c([N+](=O)[O-])cc1OC	none
O=c1c2c([N+](=O)[O-])cc([N+](=O)[O-])cc2nc2ccccn12	tim10-1 inh 42, tim23-1 inh 85 | tim10-1 conf 68 | tim23-1 conf 87
O=C(c1ccc(Cl)cc1)C(CN1CCCC1)c1ccccc1 (configuration not stated)	TIM10 inh 46.3, tim10-1 inh 61.6, tim23-1 inh 56.8 | tim10-1 conf inactive | TIM10 conf 51.0 | tim23-1 conf inactive
COc1ccc2cc(CN(Cc3ccco3)C(c3nnnn3C3CCCCC3)C(C)C)c(=O)[nH]c2c1 (configuration not stated)	none
Cc1cccc(C)c1NC(=O)CNC(=O)c1ccc(N2CCCC2)c([N+](=O)[O-])c1	none (no result: TIM10 inh, tim10-1 inh, tim23-1 inh, NALP3 yeast inh, SKKanGAS inh)
COc1ccc(CCNS(=O)(=O)c2ccc3c(c2)OCCO3)cc1	TIM10 inh 49, tim10-1 inh 50, tim23-1 inh 59 | tim10-1 conf 42 | TIM10 conf inactive | tim23-1 conf 56
O=C(Nc1ccc(N2CCN(C(=O)c3cccs3)CC2)cc1)c1ccc([N+](=O)[O-])o1	TIM10 inh 71.6, tim10-1 inh 71.7, tim23-1 inh 71.2 | tim10-1 conf 74.4 | TIM10 conf 77.2 | tim23-1 conf 85.0
O=[N+]([O-])c1cccnc1Sc1n[nH]c(-c2ccc(Cl)cc2)n1	none
O=[N+]([O-])c1ccc(/C=N/n2cnc3ccccc32)s1	TIM10 inh 79, tim10-1 inh 49, PfHsp90 yeast 2 105 | tim10-1 conf 57 | TIM10 conf 90
Fc1cnc(N/N=C/c2ccc(-c3ccc(Br)cc3)o2)nc1N1CCOCC1	tim10-1 inh 42.9, tim23-1 inh 51.2 | tim10-1 conf inactive | tim23-1 conf inactive
O=C(NCC1CCCO1)c1ccc[nH]1 (configuration not stated)	none
CC(C)N(Cc1ccccc1)C(=O)COC(=O)c1ccc2c(c1)OCCO2	none
O=C(Oc1cccc(C(=S)N2CCOCC2)c1)c1ccc([N+](=O)[O-])cc1[N+](=O)[O-]	TIM10 inh 84, tim10-1 inh 84, tim23-1 inh 78 | tim10-1 conf 84 | TIM10 conf 90 | tim23-1 conf 87
Cc1nnc(SCC(=O)NC2CCCC2)n1-c1ccccc1	none (no result: SKKanGAS inh)
Cc1ccc(C(=O)N2CCN(CCNC(=O)C(=O)NCc3ccc(Cl)cc3)CC2)cc1	none
Cc1ccc(S(=O)(=O)N2CCOCC2)cc1C(=O)Nc1ccc2c(c1)OCCO2	none (no result: SKKanGAS inh)
COc1ccc(NC(=S)N(Cc2ccc(N(C)C)cc2)Cc2ccco2)cc1	none
O=S(=O)(/N=C(\Sc1ccc(Cl)cc1)c1ccccc1)c1ccccc1	tim10-1 inh 44.9, tim23-1 inh 55.3 | tim10-1 conf 40.0 | tim23-1 conf 81.2
O=C(OCn1ncc(Br)c(Br)c1=O)c1ccc(F)cc1	TIM10 inh 71, tim10-1 inh 73, tim23-1 inh 55, PfHsp90 yeast 2 99 | tim10-1 conf 65 | TIM10 conf inactive | tim23-1 conf inactive
O=C(NC(Cc1c[nH]c2ccccc12)C(=O)O)c1cccs1 (configuration not stated)	none
C=CCNC(=O)CSCc1ccc(Br)cc1	none
O=C(/C=C/Sc1ccc(C(F)(F)F)cn1)c1ccccc1	tim10-1 inh 41.2, tim23-1 inh 60.9 | tim10-1 conf 50.6 | tim23-1 conf 46.9
